93 compounds from PubChem BioAssay AID485344 (National Center for Advancing Translational Sciences (NCATS), 2010) can be followed below.

The campaign covered roughly 340,000 compounds. About 6,900 (2%) were called active. The sample holds actives, similar compounds and a random draw of the others, so the mix is not that of the screen. Cut-off read from the data, not from the text of the source: active = inhibition above about 30%; inactive = below that, where a call was filed.

The test deals with D(2) dopamine receptor (Homo sapiens) (UniProt P14416). Nature of the test: HTS Assay for Allosteric Antagonists of the Human D2 Dopamine Receptor: Primary Screen for Antagonists. Note: 0% is about no effect. The note with it: HEK293 TREx D2 cells, calcium flux, dopamine EC80; at 10 µM; stronger effect = higher value. In a few lines: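 Cells plated overnight at 30 C with tetracycline; no-wash calcium dye, 30–90 min RT; 10 s baseline; compound pinned; 180 s read; EC80 dopamine added; another 180 s read.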
Chain of D(2) dopamine receptor (Homo sapiens) (P14416 whole entry, looked up): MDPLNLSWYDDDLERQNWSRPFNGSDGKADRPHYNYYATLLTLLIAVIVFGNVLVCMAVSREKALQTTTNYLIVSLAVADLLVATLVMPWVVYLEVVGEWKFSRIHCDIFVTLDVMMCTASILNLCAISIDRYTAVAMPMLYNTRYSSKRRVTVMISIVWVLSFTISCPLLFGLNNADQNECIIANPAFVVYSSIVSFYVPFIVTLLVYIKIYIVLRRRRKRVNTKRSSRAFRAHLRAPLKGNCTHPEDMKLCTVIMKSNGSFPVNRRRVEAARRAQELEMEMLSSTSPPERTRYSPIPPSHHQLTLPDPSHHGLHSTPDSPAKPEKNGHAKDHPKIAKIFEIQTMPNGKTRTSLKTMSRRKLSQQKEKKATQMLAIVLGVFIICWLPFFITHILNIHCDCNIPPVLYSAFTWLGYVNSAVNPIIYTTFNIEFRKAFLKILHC
Background: Calcium flux is commonly read through the fluorescence of an indicator in the cells.
The term inhibition denotes the drop in the measured response relative to a control, in per cent. Regarding `CC(OC(=O)/C=C/c1ccccc1)C(=O)NC1CCCCC1C` (stereo not drawn), the inhibition is -2.14% (inactive). For `CCOC(=O)N1CCN(C(=O)CSc2nc(=O)n3cccc(C)c3n2)CC1` the value was -1.99% (inactive); for `CCOC(=O)Nc1ccc(NC(=O)OCC)cc1`, 38.8% (active); for `O=S(=O)(c1ccc(SCc2ccccc2)nc1)N1CCCCCC1`, -5.53% (inactive). Take `CC(=O)c1cccc(NC(=O)CN2C(=O)c3cccnc3Oc3ccc(Cl)cc32)c1`: the inhibition was 8.77% (inactive). With `CCOc1ccccc1OCCCNCc1ccccc1` the figure was 50% (active). With `Cc1nnc(NC(=O)CSc2nc(C3CCCCC3)nc3ccccc23)s1`, the inhibition was 35.4% (active). For `Cc1ccc(CNC(=O)c2cccc3c2C(=O)c2ccc(N4CCC(C)CC4)cc2S3(=O)=O)cc1`, the inhibition is -2.45% (inactive). With `CCN(CC)CCCNC(=O)c1ccc2c(=O)n(Cc3ccc4c(c3)OCO4)c(=S)[nH]c2c1` the figure was 16.5% (inactive); with `O=C(COC(=O)c1ccc(O)cc1O)NNC(=O)c1cccs1`, 13.6% (inactive); with `COc1ccc(C)cc1NC(=O)CSc1nnc2ccc(-c3ccccn3)nn12`, 24.5% (inactive).

`COC(=O)c1ccc(NS(=O)(=O)c2cc3c4c(c2)C(C)C(=O)N4CCC3)cc1` (stereo not drawn): the inhibition is 4.01% (inactive). With `Cc1cccc(-c2oc3ccc(-c4ccc5c(c4)OCO5)cc3c2C#Cc2cncn2C)c1` the figure was 11.3% (inactive); with `CCCS(=O)(=O)N1CCCC(C(=O)N2CCN(c3ccccc3)CC2)C1` (stereo not drawn), 6.48% (inactive); with `O=C1C=C(c2cccc(Cl)c2O)C[C@@H](c2ccc(F)cc2)C1`, 6% (inactive). As for `O=C(NCCc1ccco1)C(=O)NCCC1CCCCN1S(=O)(=O)c1ccccc1` (stereo not drawn), the inhibition is -16% (inactive). For `COc1ccc(OC)c(Nc2nc(-c3ccc(O)c(O)c3)cs2)c1` the value was -3.66% (inactive); for `Cc1cc(C(=O)NC2CC(C)(C)Cc3c2cnn3-c2ccccc2)n[nH]1` (stereo not drawn), -16% (inactive).

With `O=C(Cc1cc(=O)[nH][nH]1)N/N=C/c1ccccc1[N+](=O)[O-]`, the inhibition was 11.1% (inactive). For `COc1cc(OC)cc(-c2c(-c3ccc(F)cc3)c3cc(-c4ccc5cc[nH]c5c4)ccc3n2C)c1` the value was 3.65% (inactive); for `CCc1ccc(CNC(=O)C2CCCN(c3nc4ccccc4o3)C2)cc1` (stereo not drawn), 39.6% (active); for `CCCCN(C(=O)c1nn(C)c(=O)c2ccccc12)c1c(N)n(CCC)c(=O)[nH]c1=O`, -7.93% (inactive).

`c1ccc2cc(OCCN3CCCC3)ccc2c1`: the inhibition is 6.73% (inactive). On to `COc1ccc(CC(=O)OC(C)C(=O)Nc2ccc(S(N)(=O)=O)cc2)cc1` (stereo not drawn), for which the inhibition is -2.4% (inactive). For `COc1ccc(Cn2c(=S)[nH]c3cc(C(=O)N4CCCCC4)ccc3c2=O)cc1` the value was -3.83% (inactive). With `N#Cc1ccc(OCC(=O)NC(=O)NC2CCS(=O)(=O)C2)cc1` (stereo not drawn) the figure was 39.2% (active). For `Cc1ccc2c(c1)N(C(=O)CCC(=O)NCc1cccnc1)CCO2` the value was 13.2% (inactive).

On to `N#CCc1ccc(OC(=O)c2cccnc2)cc1`, for which the inhibition is 0.882% (inactive). Consider `O=C(O)C1C2C=CC(C2)C1C(=O)NCc1ccccc1` (stereo not drawn), for which the inhibition is 3.26% (inactive). Regarding `CCOC(=O)C(=O)Nc1nc(-c2ccccc2)c(CC)s1`, the inhibition was 8.31% (inactive). With `CN(C)CCOC(=O)C(c1ccccc1)C1(O)CCCC1` (stereo not drawn) the figure was 58.6% (active). For `Cc1ccc(N2CC(C(=O)Nc3cc(Cl)ccc3-n3cncn3)CC2=O)cc1` (stereo not drawn) the value was -16.3% (inactive); for `CSCCC(NC(=O)c1ccc(Cl)cc1Cl)C(=O)NNC(=O)c1csc(N2CCOCC2)n1` (stereo not drawn), 33.7% (active).

Take `CCCCOCCCNC(=O)c1ccccc1OCC`: the inhibition was -16% (inactive).

For the compound `NS(=O)(=O)c1ccc(CNC(=O)c2cccc(S(=O)(=O)N3CCc4ccccc43)c2)cc1`, the inhibition is 41% (active). Regarding `CC(=O)Nc1ccc(NC(=O)COC(=O)c2ccccc2C(=O)c2ccccc2)cc1`, the inhibition was 11.9% (inactive).

`Cc1cccc(-n2c(C)cc(/C=N\NC(=O)c3cccs3)c2C)c1`: the inhibition was 2.76% (inactive). With `O=C(CNS(=O)(=O)c1ccc2c(c1)OCCCO2)N1CCN(c2ccc(F)cc2)CC1`, the inhibition is -12.5% (inactive). For `CCOC(=O)C1(CCOC)CCN(Cc2ccc(C(=O)OC)cc2)CC1` the value was 5.1% (inactive). Turning to `COc1ccc(S(=O)(=O)N2CCCC2CNC(=O)C(=O)NC2CC2)cc1` (stereo not drawn), the inhibition is 2.63% (inactive).

As to `Cc1cc(NC(=O)CCC2COc3ccccc3O2)no1` (stereo not drawn), the inhibition was 16.6% (inactive).

Regarding `O=S(=O)(c1ccccc1)N(CC(O)CN1CCCCC1)c1ccccc1` (stereo not drawn), the inhibition was -13.9% (inactive).

Regarding `COc1ccccc1N1CCN(Cc2cc(OC)c3c(c2)OCO3)CC1`, the inhibition is 85.7% (active). For `COc1ccccc1CC(=O)NCCc1c[nH]c2ccccc12` the value was -11.6% (inactive). As for `COc1ccc(NC(=O)c2sccc2SCC#N)cc1`, the inhibition is 31.6% (active). `O=C(Cc1ccc(Cl)cc1)NC1CCS(=O)(=O)C1` (stereo not drawn): the inhibition is -2.94% (inactive). For `CCOC(=O)[C@H]1[C@H]2COc3ccc(Cl)cc3[C@@H]2N2C(=O)c3cc(C)ccc3NC(=O)[C@@]12C` the value was -4.21% (inactive); for `CC1CCCCC12NC(=O)N(CC(=O)Nc1ccc(S(=O)(=O)Nc3ncccn3)cc1)C2=O` (stereo not drawn), 14.7% (inactive); for `O=C(Nn1cnc2ccccc2c1=O)c1ccc([N+](=O)[O-])cc1Cl`, -1.86% (inactive).

As to `CCO[C@H]1OC(C(=O)N2CCOCC2)=C[C@@H](c2ccc3c(c2)OCO3)[C@@H]1CCCO`, the inhibition is 2.11% (inactive). With `Oc1c(CN2CCN(c3ccc(F)cc3)CC2)cc(Cl)c2cccnc12` the figure was 49.1% (active); with `Cc1ccc(OCCNC(=O)CCNS(=O)(=O)c2ccc(Br)cc2)cc1`, 23.7% (inactive); with `CN(Cc1ccccc1)c1nc2c(c(=O)[nH]c(=O)n2C)n1CCSc1nc2ccccc2[nH]1`, 29.2% (inactive). On to `Cc1ccccc1NC(=O)Cc1nc(COC(=O)c2ccc(C(F)(F)F)cc2)cs1`, for which the inhibition was 2.02% (inactive). With `Nc1c(N(CCCO)C(=O)C2CCCC2)c(=O)[nH]c(=O)n1Cc1ccccc1` the figure was 10.6% (inactive); with `O=C(OCC(=O)N1CCN(C(=O)c2ccco2)CC1)c1ccc(Cl)c(Cl)c1`, 20.1% (inactive); with `O=C(NCCCn1ccnc1)c1cc(-c2ccccc2)on1`, 7.61% (inactive). Turning to `CCCCn1nc(C(=O)Nc2cccc(C(=O)NC3CC3)c2)c2ccccc2c1=O`, the inhibition is -27.4% (inactive).

For `Cc1cc(=O)oc2c3c(cc(OCC(=O)N[C@H](C(=O)O)c4ccccc4)c12)OC(C)(C)CC3`, the inhibition is 3.15% (inactive).

Regarding `COc1cccc(CNC(=O)C(=O)NCCC2CCCCN2S(=O)(=O)c2ccc(C)cc2)c1` (stereo not drawn), the inhibition was -3.22% (inactive). In the case of `COc1ccccc1N1CCN(C(=O)c2c(-c3c(Cl)cccc3Cl)noc2C)CC1`, the inhibition is 40% (active). As for `COc1ccccc1NS(=O)(=O)c1ccc(C(=O)N2CCN(c3ccccc3O)CC2)cc1`, the inhibition was -20.7% (inactive). For `CN(CC(=O)Nc1ccc(OC(F)(F)F)cc1)C(=O)C1CCC1` the value was -3.8% (inactive); for `Cc1ccc(S(=O)(=O)NCCNC(C)c2ccc(Br)cc2)cc1` (stereo not drawn), -7.75% (inactive). For the compound `C[C@@H]1NC(=O)[C@@]2(C)[C@@H](c3ccccc3)[C@H]3COc4ccccc4[C@@H]3N2C1=O`, the inhibition was -7.78% (inactive). For `CCCc1cc(=O)[nH]c(SCC(=O)N2CCN(S(=O)(=O)c3ccc(C)cc3C)CC2)n1` the value was 40.9% (active); for `Cc1ccc(CNC(=O)COc2ccc(S(=O)(=O)NC(C)C)cc2)cc1`, 6.5% (inactive).

Consider `COc1cc2[nH]c(=O)n(CCC(=O)NC3CCN(Cc4ccccc4)CC3)c(=O)c2cc1OC`, for which the inhibition is -8.24% (inactive). With `Cc1ccc2nnn(Cc3cccc(C(C)(C)C)c3O)c2c1` the figure was 6.04% (inactive).

For `Cc1ccc(NC(=S)N(CCN2CCCCC2)Cc2ccco2)cc1C`, the inhibition was 50.8% (active). With `OCC1(CCc2ccccc2)CCN(Cc2ccc3nsnc3c2)CC1` the figure was 36.1% (active); with `Nn1c(SCC(=O)Nc2nccs2)nnc1-c1ccco1`, 3.93% (inactive). With `C=CCN1C(=O)c2ccc(C(=O)N3CCC(C(=O)OCC)CC3)cc2C1=O` the figure was 2.03% (inactive); with `Cc1ccc(NC(=O)Cc2nc(COC(=O)C(C)NS(=O)(=O)c3ccc(C)cc3)cs2)cc1` (stereo not drawn), 2.42% (inactive).

Consider `COc1cccc(OCCCN2CCCCCC2)c1`, for which the inhibition is -12.6% (inactive). `CCOc1ccccc1C(=O)NC1CC2CCCC(C1)N2Cc1ccccc1` (stereo not drawn): the inhibition was 92.5% (active). With `COc1cccc(C(=O)NNC(=O)c2cccc(F)c2)c1` the figure was 0.993% (inactive). For the compound `COc1ccccc1C(=O)COC(=O)CSCC(=O)Nc1cc(C)on1`, the inhibition is 14.3% (inactive). In the case of `CCc1ccc(CN(C)C(C)C(=O)Nc2ccc(S(=O)(=O)N3CCCC3)cc2)cc1` (stereo not drawn), the inhibition is 12.7% (inactive). Turning to `CCN(CC(=O)Nc1ccc(NC(C)=O)cc1)C(=O)CSC(=S)N1CCCC1`, the inhibition was 12.7% (inactive). For `O=C(c1cccs1)N1CCN(Cc2ccc3c(c2)OCO3)CC1` the value was 86.6% (active).

`COc1ccc(C)cc1NC(=O)CCCN1C(=O)NC(C)(C)C1=O`: the inhibition is -9.24% (inactive).

For `Cc1cc(C)nc(NC(=O)C(C)N2C(=O)c3ccccc3C2=O)n1` (stereo not drawn), the inhibition was 35.4% (active). For `CC(=O)c1c(C)[nH]c(C(=O)OCC(=O)Nc2c(C)cccc2C)c1C` the value was -33.4% (inactive); for `CCCN(CC1CC1)C(=S)NC(=O)c1ccccc1Br`, 6.85% (inactive). For `S=C(Nc1cccc(Cl)c1)Nc1ccc2c(c1)OCCO2` the value was 3.88% (inactive). With `Cc1cccc(-n2c(Cc3cc(=O)[nH]c(=O)[nH]3)nnc2SCC(=O)Nc2cccc(C(F)(F)F)c2)c1` the figure was 36.6% (active). Regarding `O=C(NC1CCCCC1)c1ccc(-c2ccc(Cl)cc2)o1`, the inhibition was 17.9% (inactive). For `CCCCN(CCCC)CC(O)Cn1c2ccccc2c(=O)c2ccccc21` (stereo not drawn) the value was 0.545% (inactive); for `COc1ccccc1NC(=O)COc1ccc(C(=O)OCC(=O)N(C(C)C)C(C)C)cc1OC`, 11.9% (inactive). For `Cc1ccc(-c2nn(-c3ccccc3)cc2C(=O)NCCCN2CCCC2=O)cc1` the value was -11.6% (inactive); for `Cn1c(=O)c2ccccc2n(CC(=O)Nc2ccc3c(c2)OCCO3)c1=O`, 0.133% (inactive); for `Cc1nc(N2CCN(c3ccccn3)CC2)c2c(C)c(C(=O)Nc3ccc(F)cc3)sc2n1`, 8.07% (inactive).
